Most compounds without a hit are left out; they make up all but 14% or so of the library.
USP28 block: human USP28 deubiquitinase inhibition; inhibition, % at 25 µM; AID 1645857; Q96RU2; purified USP28, Ub-rhodamine cleavage fluorescence, 30 min; hit rate 3% among 47,000
USP30 block: inhibitors of human USP30 deubiquitinase; Q70CQ3; purified USP30, Ub-rhodamine cleavage fluorescence; inhibition, % at 25 µM; hit rate 5.3% among 47,000; AID 1645860
USP8 inh: inhibitors of human USP8 deubiquitinase; P40818; inhibition, % at 20 µM; purified USP8, Ub-rhodamine cleavage fluorescence, 30 min; hit rate 4.2% among 47,000
USP17 block: blocks human USP17 ubiquitin-rhodamine cleavage. purified USP17, Ub-rhodamine cleavage fluorescence, 3 h. hit rate 6.5% among 47,000. A8MUK1. inhibition, % at 50 µM
The depositor's hits bear a star; i = inactive; . = not tested or not shown. Cut-off read from the data, not from the text of the source: active = inhibition above about 30%; inactive = the rest.

SMILES	USP28 block	USP30 block	USP8 inh	USP17 block
Cc1ccc(NC(=O)Cn2nc3ccc(C(=O)NCc4ccccc4)cn3c2=O)cc1F	-2	-14	41*	72*
Cc1ccc(S(=O)(=O)c2c[nH]c3cc(F)ccc3c2=O)cc1F	-5	-7	69*	28
O=C(c1cc(-c2ccccc2)nn1-c1ccccc1)N1CCN(C(=O)C2CCCO2)CC1 (stereo not given)	14	37*	10	9
COc1ccc(NC(=O)CCCSc2nc3ccccc3[nH]2)cc1OC	6	-8	1	-2
CC(C)CNC(=O)C1Cn2ccnc2C2(CCN(C(=O)C3CC3)CC2)O1 (stereo not given)	-19	-6	-73	-25
Cc1ccc(CNC(=O)c2cccc(N3C(=O)N4CCc5c([nH]c6ccccc56)[C@@]4(C)C3=O)c2)cc1	6	18	0	64*
COc1ccc(NC(=O)COc2ccc3ccc(=O)oc3c2)cc1	26	15	5	57*
O=C(CCCn1c(=O)c2ccccc2n(Cc2ccccc2)c1=O)NCc1ccco1	4	10	15	17
O=C(Nc1ccccc1Sc1ncc(-c2ccc(Cl)cc2)cn1)c1ccco1	14	24	21	52*
Cc1ccccc1N=c1oc2cc(O)ccc2cc1C(=O)NCC1CCCO1 (stereo not given)	-9	-80	18	-12
CC(=O)N1Cc2ccccc2OC2(CCCN(Cc3ccccc3)C2)C1 (stereo not given)	.	.	-4	2
CCOC(=O)[C@H](O)[C@@H](C(=O)OCC)c1nc2c(OCc3ccccc3)nc(N)nc2n(C)c1=O	-4	-4	-17	-10
O=S1(=O)CCN(CC2CCCO2)c2c(Oc3ccccc3)nc(F)c(Cl)c21 (stereo not given)	30	3	92*	60*
Cc1cccc(NC(=O)C2CCCN(S(=O)(=O)c3cccnc3)C2)c1C (stereo not given)	-4	8	0	6
Cc1cccc(N2C(=O)/C(=C\c3ccc4c(c3)OCCO4)c3ccccc3C2=O)c1	13	6	88*	55*
COc1ccc(CCNC(=O)CCn2c(=O)c3ccccc3n(Cc3ccc(C)cc3)c2=O)cc1OC	14	64*	21	43*
Cc1ccc(CNc2nc(Nc3ccc(C)cc3)c3cnn(C)c3n2)cc1	0	4	1	8
COc1cc([N+](=O)[O-])ccc1NC(=O)COC(=O)Cc1c[nH]c2ccccc12	-10	-16	-60	-7
Cc1ccc(NC(=O)Cn2cccc2-c2nnc(C3CC3)o2)c(C)c1	-13	34*	0	1
Cc1sc(-c2ccccn2)nc1OC(=O)c1cccc(Cl)c1Cl	23	82*	-225	77*
COc1ccc(NS(=O)(=O)c2cc(NC(=O)CCc3ccccc3)ccc2N2CCOCC2)cc1	7	17	0	1
Cc1ccc(Nc2nc(O)c(CC(=O)Nc3ccccc3C)s2)cc1C	4	15	90*	74*
CCn1c(COc2ccc(Cl)c3cccnc23)nnc1SC(F)F	20	40*	13	18
O=C(N[C@@H](Cc1ccccc1)C(=O)Nc1ccc2c(c1)OCCO2)c1cccnc1	3	9	7	6
O=C1CC(c2ccccc2)CC(=O)N1c1ccc(F)c(F)c1	-5	-14	-10	0
SMILES	USP28 block	USP30 block	USP8 inh	USP17 block
COc1ccc(-c2nccn3cc(C(=O)NCc4nc5ccccc5n4C)nc23)cc1	-41	-254	36*	-8
Cc1cc(OCC(=O)Nc2ccc3c(c2)NC(=O)CO3)ccc1Cl	13	14	53*	10
COc1ccc(CNc2nn3c(-c4cncc(OC)c4)cnc3s2)cc1	48*	100*	6	-1
CNC(=O)c1cc2c(nc1N(C)C)CCN(c1ncc(F)cn1)CC2	15	11	-3	-9
CCc1nc(SCC(=O)Nc2cc(Cl)ccc2C)c2oc3ccccc3c2n1	14	68*	26	54*
Cc1ccc(OCCNC(=O)c2cc(=O)[nH]c3ccccc23)cc1	2	-2	0	43*
O=C(COc1ccc(Cl)cc1)N1CCc2cc3ccccc3nc21	2	-14	-12	65*
c1cnc(Nc2cc(CCC3CCNCC3)ccn2)nc1	-4	-2	-79	-11
O=C(Nc1cccc(F)c1)c1ncoc1-c1ccco1	17	-20	16	54*
CCOc1ccc(-c2nc(SCC(=O)Nc3cccc(C)c3)n3[nH]c(=O)cc3n2)cc1	18	15	42*	40*
CCCc1cc(=O)n2[nH]c(COc3ccccc3)c(-c3ccccc3)c2n1	40*	55*	-142	40*
O=c1c2[nH]c3ccc(Br)cc3c2ncn1CCO	1	3	-4	24
COc1ccc(N2CCCS2(=O)=O)cc1NC(=O)c1ccccc1OC	35*	0	-3	11
Cc1ccc(Cl)cc1N(Cc1ccc(C(=O)N2CCOCC2)cc1)S(=O)(=O)c1ccccc1	16	50*	17	.
Cn1c(=O)c2c(ncn2CC(=O)OCC(=O)Nc2ccc3c(c2)CCC3)n(C)c1=O	10	-13	-2	-14
CC(C)Cc1nc2sc3c(SCc4ccc(Cl)cc4)ncnc3c2c2c1COC(C)(C)C2	13	33*	-1	18
O=C(c1cc(-c2ccc(Cl)cc2)n[nH]1)N1CCN(c2ccc(F)cc2)CC1	-2	6	-5	3
Cc1ccc(-c2nccn3cc(C(=O)NCCc4ccccn4)nc23)cc1	-11	-27	-10	-17
CCC(=O)Nc1nc2cc(NC(=O)c3cc(OC)c(OC)c(OC)c3)ccc2s1	-23	-130	0	-44
O=C(O)c1cn2c3c(cccc3c1=O)CCC2	3	3	29	5
Cc1nc(C(=O)NC2(O)C(=O)c3ccccc3C2=O)cs1	22	35*	72*	94*
CC1=CN2C(=N)/C(=C/c3cn(Cc4ccc(Cl)cc4)c4ccccc34)C(=O)N=C2S1	-274	i	-97	-186
COCCn1cnc(-c2nc(C(=O)NCCc3ccccn3)c3ccccn23)c1	-88	-338	-121	-109
COCCCn1cnc2c([nH]c3ccc(Br)cc32)c1=O	.	.	-4	65*
CC(Nc1ccc(Oc2ccccc2)cc1)C(=O)Nc1cccc(C#N)c1 (stereo not given)	.	.	5	37*
SMILES	USP28 block	USP30 block	USP8 inh	USP17 block
COc1ccc(NC(=O)c2ccc3[nH]c4c(c3c2)CC(C)CC4)cc1 (stereo not given)	2	-3	26	31*
O=C1C(O)=C(c2ccc(O)cc2)C(=O)C(O)=C1c1ccccc1	26	33*	1	13
CC1(C)c2[nH]c3ccccc3c2C[C@@H]2C(=O)N(CCc3ccccc3)CC(=O)N21	3	-7	6	5
O=C(NCc1ccc2c(c1)OCO2)c1cc2occc2c(Nc2ccc(F)cc2)n1	-5	1	-19	25
CO[C@@H]1C[C@@H](C[C@H]2CC[C@H](C)[C@H]([C@@H](C)C(=O)O)O2)O[C@]2(O[C@](C)([C@H]3CC[C@@](C)([C@@H]4O[C@@H]([C@H]5O[C@](C)(O)[C@H](C)C[C@@H]5C)C[C@@H]4C)O3)C[C@H]2C)[C@@H]1C	5	34*	8	16
COc1ccc2c(c1)C(=O)N(CCc1ccc(S(=O)(=O)NC(=O)NC3CCCCC3)cc1)C(=O)C2(C)C	20	47*	17	28
O=C(CCCCn1c(=O)c2ccccc2n(CC(=O)NC2CCCCC2)c1=O)NCCc1ccccc1	11	28	10	14

Screening data as filed in PubChem BioAssay.
